This is a sample that favours compounds with a hit; in the whole collection about 2.8% have one here.
Pol kappa inh: qHTS for Inhibitors of Polymerase Kappa; Potency, µM (series often up to 107 µM), for the others: top-dose activity, negative = inhibition, hits mostly inhibitors; DNA polymerase kappa (Homo sapiens), Q9UBT6; 400,000 compounds, 0.53% hits; purified Pol kappa, fluorescent DNA synthesis assay, 10 min; AID 588579, 2011; also: potency is read from the fitted curve at half-maximal effect; % is scaled to controls: 0 for no effect and ±100 for the full control effect
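50 nM final substrate added after 15 min RT preincubation of 10 nM Pol kappa with compound; fluorescence read at 0 and 10 min.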
PI5P4Ka inh: qHTS for Inhibitors of phosphatidylinositol 5-phosphate 4-kinase (PI5P4K). max response, %. 330,000 compounds, 1.2% hits. Phosphatidylinositol 5-phosphate 4-kinase type-2 alpha (Homo sapiens), P48426. PI5P4Kalpha enzyme, ADP-Glo luminescence, 60 min; active compounds read low; active = max response of -50% or lower; inconclusive = between -30% and -50%; inactive = -30% or higher; also: value at the top dose of about 77 µM; % is scaled to controls: 0 for no effect and ±100 for the full control effect
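qHTS, 1536-well: enzyme/substrate mix, compound by pin tool, 5 microM ATP final; RT 60 min; ADP-Glo reagents 1 (45 min) then 2 (30 min); luminescence.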
POLH inh: qHTS for Inhibitors of Polymerase Eta | recombinant Pol eta, fluorescent DNA replication assay | Potency, µM (highest dose often 114 µM), inactives show at the highest dose activity change, negative = inhibition, usual class: inhibitors | 390,000 compounds, 1.2% hits | AID 588591, 2011; also: potency is read from the fitted curve at half-maximal effect; % is scaled to controls: 0 for no effect and ±100 for the full control effect
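Pol eta (10 nM) was preincubated with compounds for 15 min at room temperature, after which fluorescent replication substrate (50 nM final) was added to start the reaction. Fluorescence was read kinetically at 0 and 10 min.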
FEN1 inhibitor: qHTS Assay for the Inhibitors of Human Flap endonuclease 1 (FEN1) | P39748 | Recombinant FEN1 flap cleavage, fluorescence, 15 min | Potency, µM (series often up to 114 µM), inactives show top-dose activity change, negative = inhibition, usual class: inhibitors | 390,000 compounds, 0.35% hits | AID 588795, 2011; also: potency is read from the fitted curve at half-maximal effect; % is scaled to controls: 0 for no effect and ±100 for the full control effect; nearly all actives have a fitted effect of over 65% in size
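With each library titrated from low to high concentration, compounds met 10 nM FEN1 for 15 min at room temperature before 50 nM substrate was added; readings at 0 and 15 min fed four-parameter Hill curve fits.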
Pol beta inh: qHTS Assay for Inhibitors of DNA Polymerase Beta. P06746. Pol beta primer extension/strand displacement, fluorescence kinetic. Potency, µM (titrated, usually from 114 µM), for the others: at the highest dose activity change, negative = inhibition, actives largely listed as inhibitors. 340,000 compounds, 1.3% hits. AID 485314, 2010; also: potency is read from the fitted curve at half-maximal effect; % is scaled to controls: 0 for no effect and ±100 for the full control effect
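Human Pol beta at 10 nM; strand-displacement substrate 50 nM final. Compound exposure 15 min at room temperature before start, reaction 10 min at room temperature.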
Pol iota inh: qHTS for Inhibitors of Polymerase Iota; Pol iota fluorescent replication assay, 10 min; Potency, µM (titrated, usually from 115 µM), for inactives: top-dose activity, negative = inhibition, hits mostly inhibitors; 390,000 compounds, 1% hits; AID 588590, 2011; also: potency is read from the fitted curve at half-maximal effect
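Pol iota at 10 nM preincubated 15 min with compounds at room temperature; reaction started with fluorescent substrate, 50 nM final. Fluorescence read kinetically at 0 and 10 min; buffer-only wells as negative control.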
Active calls of the source: *; ? = inconclusive; nt = no result shown; [ ] = remark or other dose. Unless noted, calls follow the shape of the dose curve; as a rule, active = well fitted curve in the direction sought with a large enough effect; inconclusive = small, poorly fitted or top-dose-only effect, or another doubt; inactive = no such curve, though single readings can be large; an effect the other way counts as inactive or inconclusive.

SMILES	Pol kappa inh	PI5P4Ka inh	POLH inh	FEN1 inhibitor	Pol beta inh	Pol iota inh
CCN(CC)S(=O)(=O)c1cc(NC(=O)Cn2ncc(Cl)c(Cl)c2=O)ccc1C	71µM*	-83*	35µM*	-6%	28µM*	25µM*
COC(=O)c1ccc2cc(OC)c(OC)cc2c1	nt	1	-2%	nt	nt	nt
Cc1ccc(NC(=O)CCNS(=O)(=O)c2ccc3c(c2)CCCC(=O)N3)cc1	3%	nt	3%	4%	26%	-10%
CCOc1ccc(NC(=O)NCCCn2c(C)nc3cc(C)c(C)cc32)cc1	-6%	nt	-1%	-3%	-1%	-7%
CCn1c(SCC(=O)NC(=O)NCc2ccco2)nnc1-c1cccs1	-38%	-20	?	5%	50µM*	?
Cc1ccc2cc3cc(C(=O)Nc4ccc(F)cc4Cl)oc3nc2c1	-19%[60.1 µM]	nt	-3%	-4%	23%	-15%
N#Cc1c(-c2ccccc2)nc(SCC(=O)N(c2ccccc2)c2ccccc2)[nH]c1=O	-7%	?	?	-5%	-17%	-19%
COc1ccc(-n2c(NC(=O)c3ccc(Br)o3)c(C#N)c3nc4ccccc4nc32)cc1	nt	nt	nt	nt	32µM*	nt
S=c1[nH]nc(Nc2ccc(Cl)cc2)s1	1%	-73*	-3%	-10%	?	?
O=C(Nc1ccc(F)cc1)c1ccc2c(c1)NC(=O)c1ccccc1S2	3%	nt	-13%	21%	10%	50%
COc1ccc(C(=O)N/C(=C\c2cn(S(=O)(=O)N(C)C)c3ccccc23)C(=O)N2CCOCC2)cc1	-3%	0	-14%	-15%	-1%	-8%
CC(=O)Nc1ccn(C2CC3OCC(NC(=O)C(Cc4ccccc4)NC(=O)OC(C)(C)C)C3O2)c(=O)n1 (centres undefined)	12%	nt	nt	6%	nt	8%
CCOC(=O)C1=C(COC(=O)C2(C)CC2(Cl)Cl)NC(=O)NC1c1ccccc1 (centres undefined)	16%	-6	-3%	1%	-4%	28%
C=CCN(CC=C)c1cnn(-c2nc3ccccc3[nH]2)c(=O)c1Cl	-1%	nt	1%	0%	0.22µM*	14%
CCN(CC)CCCNC(=O)c1cc2c(-c3ccc(Cl)cc3)nn(C)c2s1	-23%	1	21%	45µM*	?	?
CN(C)c1ccc(C(=C2C=CC(=[N+](C)C)C=C2)c2ccc(N(C)C)cc2)cc1	?	nt	nt	40µM*	nt	-7%
CN1CCN(C(=O)OC2CC3CC2[C@H]2CCCCN2C3=O)CC1 (some centres undefined)	nt	0	nt	nt	nt	nt
C#CCOCCOCCOCCNc1nc(N2CCOCC2)nc(N2CCN(C(=O)[C@H](CCCN=C(N)N)n3cc(C(N)[C@@H](C)CC)nn3)CC2)n1 (some centres undefined)	17%	3	-16%	9%	nt	10%
CCCSc1nc2sc3c(c2c(=O)n1-c1ccc(C)c(Cl)c1)CCN(C(C)=O)C3	11%	nt	79µM*	-6%	?	?
Cn1c(=O)[nH]c(=O)c2c1[nH]c(=S)n2Cc1ccc(Cl)cc1	-7%	-92*	2%	-9%	73%	-15%
O=C(NCc1cccc(Br)c1)c1cnn(-c2ccc(F)cc2)c1-n1cccc1	-1%	nt	-6%	0%	-9%	14%
CC(NC(=O)C1CCN(C(=O)c2ccc(F)cc2)CC1)c1ccc(-n2ccnc2)cc1 (centres undefined)	-5%	3	-9%	-1%	nt	9%
O[C@H]1C[C@H](c2ccccc2)N(CC2CCCCC2)C[C@@H]1n1cc(C2CC2)nn1	nt	9	-18%	nt	nt	nt
NC(=O)CC(NSc1ccccc1[N+](=O)[O-])C(=O)O (centres undefined)	-8%	-57*	-10%	1%	19%	?
CCOc1ccccc1-n1nnnc1SCC(=O)NC(=O)NCc1ccco1	?	nt	?	7%	22µM*	?
